Reference: PubChem BioAssay
Calls of active or inactive are those of the source.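 The calls were made as follows: active = inhibition at or above 50% relative to wild type and mutant plate controls; inactive = inhibition below 50%.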

assay: loss of swimming-algae plug formation – whole organism, Chlamydomonas reinhardtii, WT vs cilia-less mutant, absorbance, 96-well, primary screen (AID 463189); settings: Chlamydomonas reinhardtii gravitaxis, OD600 absorbance, 2 days; at 10 µM; active compounds read high;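 also: 0% = wild type cc124 cells in DMSO and 100% = ciliumless bld1 mutant cells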

| Compound | inhibition |
| --- | --- |
| CNC[C@H](O)c1ccc(O)c(O)c1 | 1.9% (inactive) |
| Nc1ncnc2c1nc(Br)n2C1OC2COP(=O)(O)O[C@@H]2C1O (stereo not given in full) | 7.89% (inactive) |
| Nc1ncnc2c1ncn2C1CCCC1 | -2.12% (inactive) |
| Cc1cc(N)c2ccccc2[n+]1CCCCCCCCCC[n+]1c(C)cc(N)c2ccccc21 | 147% (active) |
| CC1=C(CC(=O)O)c2cc(F)ccc2/C1=C\c1ccc(S(C)(=O)=O)cc1 | 2.22% (inactive) |
| CN1CCN(CC/C=C2/c3ccccc3Sc3ccc(S(=O)(=O)N(C)C)cc32)CC1 | 19.2% (inactive) |
| O=c1[nH]c2cc(C(F)(F)F)ccc2n1-c1cc(C(F)(F)F)ccc1O | -0.852% (inactive) |
| O=c1c(-c2ccc(O)cc2)coc2cc(O)cc(O)c12 | -5.08% (inactive) |
| Fc1ccc(CN(C2=NCCN2)c2c(Cl)cccc2Cl)cc1 | -0.588% (inactive) |
| CCCC(CCC)C(=O)O | 2.56% (inactive) |
| CCCC(=O)NCCc1c2n(c3ccc(OC)cc13)Cc1ccccc1-2 | -1.81% (inactive) |
| O=c1[nH]ccc2c(O)cccc12 | 3.93% (inactive) |
| CCCOC(=O)c1c(-c2ccccc2)nc(CC)c(C(=O)SCC)c1CCC | 10.6% (inactive) |
| NCCCC(N)(C(=O)O)C(F)F (stereo not given) | 3.03% (inactive) |
| CCn1c(=O)[nH]c2cc(Cl)c(Cl)cc21 | 1.13% (inactive) |
| CSC(N)=NCCC[C@H](N)C(=O)O | 9.75% (inactive) |
| O=C(Nc1cccc(C(=O)Nc2ccc(S(=O)(=O)O)c3cc(S(=O)(=O)O)cc(S(=O)(=O)O)c23)c1)Nc1cccc(C(=O)Nc2ccc(S(=O)(=O)O)c3cc(S(=O)(=O)O)cc(S(=O)(=O)O)c23)c1 | 1.9% (inactive) |
| CC12CC3CC(C)(C1)CC(N)(C3)C2 | 3.51% (inactive) |
| O=C(O)c1cc(=O)c2ccc(Cl)cc2[nH]1 | 4.9% (inactive) |
| CNCCC(Oc1ccccc1OC)c1ccccc1 (stereo not given) | 13.4% (inactive) |

| Compound | inhibition |
| --- | --- |
| O=C1O/C(=C/Br)CCC1c1cccc2ccccc12 (stereo not given) | -0.58% (inactive) |
| CN(C)C(N)=NCCC[C@H](N)C(=O)O | 11.1% (inactive) |
| O=c1cc(-c2ccccc2)[nH]c2nc(Cl)ccc12 | 6.49% (inactive) |
| COc1cc(C(O)CO)ccc1OS(=O)(=O)O (stereo not given) | -4.77% (inactive) |
| Nc1ncn([C@@H]2O[C@H](CO)[C@@H](O)[C@H]2O)c(=O)n1 | 3.22% (inactive) |
| CCCCCCCCCCCCCCC[C@H](O)[C@H](N)CO | 38.7% (inactive) |
| O=C(O)[C@@H]1C[C@@H](C(=O)O)N1 | -5.37% (inactive) |
| CC(C)NC[C@H](O)COc1cccc2ccccc12 | 8.72% (inactive) |
| C=C[C@H]1CN2CCC1C[C@@H]2[C@@H](O)c1ccnc2ccc(OC)cc12 (stereo not given in full) | 5.44% (inactive) |
| CSc1nc(N)c2ncn([C@@H]3O[C@H](COP(=O)(O)OP(=O)(O)O)[C@H](O)C3O)c2n1 (stereo not given in full) | 6.63% (inactive) |
| CC1(NCC(O)COc2cccc3[nH]ccc23)CCC(C(C)(C)NC(=O)CBr)CC1 (stereo not given) | 5.45% (inactive) |
| CNCCNS(=O)(=O)c1cccc2cnccc12 | 5.09% (inactive) |
| CC(C)NNC(=O)c1ccncc1 | 2.86% (inactive) |
| CN(C)C/C=C(/c1ccc(Br)cc1)c1cccnc1 | 108% (active) |
| Cc1ccc(O)c(N=Nc2ccccc2)n1 | -1.99% (inactive) |
| Oc1ccccc1O | -5% (inactive) |
| Nc1ccn([C@@H]2O[C@H](CO)[C@@H](O)[C@@H]2O)c(=O)n1 | 0.194% (inactive) |
| C[C@H]1O[C@@H](n2cc(F)c(=O)[nH]c2=O)[C@H](O)[C@@H]1O | 2.48% (inactive) |
| Nc1cc(Cl)c(NC2=NCCN2)c(Cl)c1 | -3.5% (inactive) |
| Clc1ccc(C(c2ccccc2Cl)C(Cl)Cl)cc1 (stereo not given) | 11.1% (inactive) |
